The source of these data is PubChem BioAssay (NCI).

Compounds without any hit were thinned out: in the full panel of roughly 83,000, 20% have a hit.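 Step 1: grow cells in 96-well plates. Step 2: add test compound at a single concentration. Step 3: incubate 48 h. Step 4: record percent growth.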 Calls of active or inactive are those of the source. How the source made its calls: active means growth percent below 10; inactive means the rest.

For the first assay, the system named is CCRF-CEM leukemia. The experiment in a line: NCI-60 one-dose screen, 48 h (100 = growth as untreated, 0 = no growth, -100 = all killed). As to conditions: 10 µM unless noted.
As to `CCN(CC)CCSCCCNc1c(C)cnc2cc(Cl)ccc12`, the growth is 80.6% (inactive).
In the case of `BrC(Br)(Br)c1cnc2ccccc2n1`, the growth was 23.2% (inactive).
As to `CC[C@@]12C=CCN3CC[C@]4(c5cc(NC(=O)COc6cc(OCC(=O)Nc7cc8c(cc7OC)N(C)[C@H]7[C@@](O)(C(=O)OC)[C@H](OC(C)=O)[C@]9(CC)C=CCN%10CC[C@]87[C@@H]%109)cc7oc(-c8ccccc8)cc(=O)c67)c(OC)cc5N(C)[C@@H]4[C@](O)(C(=O)OC)[C@H]1OC(C)=O)[C@H]32`, the growth was 13.6% (inactive).
With `COc1ccc(/C=C\c2nc3ccccc3s2)cc1OP(=O)(O)O`, the growth is 16.8% (inactive).
The same measure, in the same setting: next, `COc1ccc(C(=O)c2cc3c(N)c(C(=O)Nc4cccc(Cl)c4C)sc3nc2C)cc1`: 5.42% (active); `O=C(CSc1nc2sc3c(c2c(=O)n1Cc1ccccc1)CCCC3)N1CCN(c2ccccc2)CC1`: 97.7% (inactive); `O=C1/C(=C/c2ccc(O)cc2)COc2ccc(-c3ccccc3)cc21`: -25.2% (active).
Turning to `NS(=O)(=O)c1cccc(NC(=O)C(=O)C2C(=O)Nc3ccccc32)c1` (stereo not given), the growth is 69.7% (inactive).

A further assay has as its system MOLT-4 leukemia. The description is as above. The conditions noted are these: 10 µM unless noted.
For the compound `COc1cccc2cc(-c3cc4ccccc4[nH]3)/c(=N/C(=S)Nc3ccc(C)cc3)oc12`, the growth is 101% (inactive).
With `CN1C(=O)N(C)C2NC(N/N=C/c3ccccc3)=NC21` (stereo not given), the growth was 103% (inactive).
`COc1cc(-c2cc(=O)oc3cc(O)ccc23)cc(OC)c1OC`: the growth is 92.9% (inactive).
Take `COc1ccccc1/C=N/NC1=NC2C(N1)N(C)C(=O)N2C` (stereo not given): the growth was 102% (inactive).
Regarding `CCN(CC)CCSCCCNc1c(C)cnc2cc(Cl)ccc12`, the growth was 70.4% (inactive).
Regarding `COc1cc(Nc2cc(O)c3c(=O)cc(-c4ccccc4)oc3c2)cc(OC)c1`, the growth was 24.6% (inactive).
Take `NC(=O)c1ncn(C2OC(CO)C(O)C2O)n1` (stereo not given): the growth was 52.7% (inactive).
Take `C(=N\Nc1ncc(-c2cc3cc4c(cc3o2)OCO4)s1)/c1c[nH]c2ccccc12`: the growth is -23.8% (active).
With `c1ccc(C2CC(c3cccc(Nc4ccncc4)c3)=NN2c2ccccc2)cc1` (stereo not given), the growth is 18% (inactive).
On the same count and under the same terms, for `CC1=NNC(=O)C1CCC(=O)N/N=C(\C)c1ccc2ccccc2c1` (stereo not given) the value was 88.9% (inactive); for `O=C(N/N=C/c1ccncc1)c1ccccc1Nc1cccc(C(F)(F)F)c1`, 72.2% (inactive).
For `COc1ccc(Nn2c(SCC(=O)Nc3nc(-c4ccc(Cl)cc4)cs3)nc(C)c2C)cc1`, the growth was 36.1% (inactive).
With `COc1c(Cl)cc(Cl)c2ccc(C=C3C(=O)N(C)C(=O)N(C)C3=O)nc12`, the growth was 99.5% (inactive).
Turning to `Cc1cccc(C)c1-c1cc(Cc2ccc(Cl)cc2)c(=O)[nH]n1`, the growth was 74.3% (inactive).
On to `CCN1C(=O)N(CC)C2C1NN=c1s/c(=C3\C(=O)Nc4ccccc43)c(=O)n12` (stereo not given), for which the growth is 46.1% (inactive).
As for `CC(=O)Nc1ccc(C(=O)Nc2cc(-c3ccccc3)ccc2N)cc1`, the growth was 64.8% (inactive).
On the same count and under the same terms, for `CN1CCN(c2cc(F)c(NC3=C(Cl)C(=O)c4ncccc4C3=O)c(F)c2)CC1` the value was -22.7% (active).
For `Clc1nc(Cl)c2ncn(CC3(Cn4cnc5c(Cl)nc(Cl)nc54)COC3)c2n1`, the growth was -66.8% (active).
Take `CC(C)(C)CC(C)(C)Nc1c(-c2ccc(C(F)(F)F)cc2)nc2cnccn12`: the growth is 68.5% (inactive).
The same measure, in the same setting: for `CCC(C)N(CCNc1cc(OC)cc2cccnc12)CCC(C)C` (stereo not given) the value was 83.9% (inactive); for `Cn1c(COC(=O)NCCc2ccccn2)nc2c(N3CCOCC3)nc(Cl)nc21`, 0.583% (active); for `Clc1ccc(N2N=C(c3cccc(Nc4ccncc4)c3)CC2c2ccc3c(c2)OCO3)cc1` (stereo not given), 2.58% (active).
For `COc1cc(CNC(=O)CCCCC[P+](c2ccccc2)(c2ccccc2)c2ccccc2)c(OC)c2c1OCO2`, the growth was 99.2% (inactive).
`CC[C@@]12C=CCN3CC[C@]4(c5cc(NC(=O)COc6cc(OCC(=O)Nc7cc8c(cc7OC)N(C)[C@H]7[C@@](O)(C(=O)OC)[C@H](OC(C)=O)[C@]9(CC)C=CCN%10CC[C@]87[C@@H]%109)cc7oc(-c8ccccc8)cc(=O)c67)c(OC)cc5N(C)[C@@H]4[C@](O)(C(=O)OC)[C@H]1OC(C)=O)[C@H]32`: the growth is 13.1% (inactive).
Regarding `O=C1Nc2c(ccc(Cl)c2Cl)/C1=C/c1ccc(O)cc1`, the growth is 77.3% (inactive).
As to `COc1ccc(/C=C(/c2ccccc2)[N+](=O)[O-])cc1`, the growth was -15.5% (active).
As for `COc1ccccc1/C=C1\Oc2cc(OCCCN3CCCC3)ccc2C1=O`, the growth was 93.3% (inactive).
